The source of these data is PubChem BioAssay (Tox21).

Results filed as inconclusive are left out. Activity calls are given as the source filed them. Calls come from the whole dose curve; as a rule, active = well fitted inhibition curve with a large enough effect in the signal ratio in the repeat runs (not every such curve was filed as active); inconclusive = weak or mixed curves, or effect the other way; inactive = no such curve, though single readings can be large or run the other way; the % refers to the signal ratio.

The target of the test is Androgen receptor (Homo sapiens) (UniProt P10275). As to the kind of experiment: qHTS assay to identify small molecule antagonists of the androgen receptor (AR) signaling pathway (AID 743035). As to conditions: HEK293 AR-UAS-bla, R1881-stimulated, beta-lactamase FRET, 16 h; series mostly up to 58.5 µM. The text has this: National Center for Advancing Translational Sciences [NCATS]
Chain of Androgen receptor (Homo sapiens) (P10275 whole entry, looked up): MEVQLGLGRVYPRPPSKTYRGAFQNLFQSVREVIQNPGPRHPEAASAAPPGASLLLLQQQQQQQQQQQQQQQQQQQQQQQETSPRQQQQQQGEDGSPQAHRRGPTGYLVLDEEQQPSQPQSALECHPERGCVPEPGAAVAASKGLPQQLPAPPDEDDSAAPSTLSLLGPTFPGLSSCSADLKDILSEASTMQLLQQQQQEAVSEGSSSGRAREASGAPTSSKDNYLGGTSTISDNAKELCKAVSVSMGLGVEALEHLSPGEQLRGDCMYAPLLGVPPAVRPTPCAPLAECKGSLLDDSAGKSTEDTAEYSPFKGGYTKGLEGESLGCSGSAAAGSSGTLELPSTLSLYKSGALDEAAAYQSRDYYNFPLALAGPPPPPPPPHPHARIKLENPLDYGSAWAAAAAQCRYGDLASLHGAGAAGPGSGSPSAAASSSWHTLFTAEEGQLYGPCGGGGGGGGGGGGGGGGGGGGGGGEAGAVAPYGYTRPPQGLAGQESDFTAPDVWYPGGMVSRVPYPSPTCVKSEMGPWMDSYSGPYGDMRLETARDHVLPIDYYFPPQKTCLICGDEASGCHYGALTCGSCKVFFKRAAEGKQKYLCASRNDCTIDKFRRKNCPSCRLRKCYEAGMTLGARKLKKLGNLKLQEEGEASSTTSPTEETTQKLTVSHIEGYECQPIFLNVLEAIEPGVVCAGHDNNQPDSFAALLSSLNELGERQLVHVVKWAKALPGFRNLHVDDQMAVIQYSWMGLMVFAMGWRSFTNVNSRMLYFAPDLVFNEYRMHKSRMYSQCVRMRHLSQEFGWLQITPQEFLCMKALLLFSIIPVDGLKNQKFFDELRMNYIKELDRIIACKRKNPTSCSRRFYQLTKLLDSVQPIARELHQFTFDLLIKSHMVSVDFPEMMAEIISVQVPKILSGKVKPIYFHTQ
NIH Chemical Genomics Center [NCGC]
U.S. Environmental Protection Agency [EPA]
National Institutes of Environmental Health Sciences [NIEHS]
National Toxicology Program [NTP]
U.S. Food and Drug Administration [FDA]
Androgen receptor (AR), a nuclear hormone receptor, plays a critical role in AR-dependent prostate cancer and other androgen related diseases. Endocrine disrupting chemicals (EDCs) and their interactions with steroid hormone receptors like AR may cause disruption of normal endocrine function as well as interfere with metabolic homeostasis, reproduction, developmental and behavioral functions. To identify the compounds that inhibit AR signaling, GeneBLAzer AR-UAS-bla-GripTite cell line (Invitrogen, Carlsbad, CA, USA) containing a beta-lactamase reporter gene under control of an Upstream Activator Sequence (UAS) stably integrated into HEK293 cells was used to screen the Tox21 10K compound library.
Tox21 Assay Protocol Summary:
AR-bla cells were dispensed at 2,000 cells/5 uL of assay medium per well into black wall/clear-bottom 1536-well plates using a Multidrop Combi (ThermoFisher Scientific, Waltham, MA) dispenser. After the assay plates were incubated at a 37C and 5% CO2 for 4 hr, 23 nL of compounds dissolved in DMSO, positive controls or DMSO only was transferred to the assay plate by a Pintool station (Kalypsys, San Diego, CA), followed by addition of 1 uL of agonist (R1881) in culture medium using a Bioraptr Flying Reagent Dispenser (FRD) workstation (Beckman Coulter, Indianapolis, IN, USA). The plates were incubated at a 37C and 5% CO2 for 16 h. After 1 uL of LiveBLAzerTM B/G FRET substrate was added using a Bioraptr FRD, the plates were incubated at room temperature for 2 h and fluorescence intensity was measured by an Envision plate reader (PerkinElmer, Shelton, CT).
With `OCC1CCC(CO)CC1` (stereo not drawn), the call was inactive.
The value for `CC(=O)O[C@@H]1CC2CCC1(C)C2(C)C` (stereo partly drawn) was “inactive”; that for `CCO` was “inactive”.
Take `Cc1ccc(C(=O)O)cc1[N+](=O)[O-]`: the outcome was inactive.
With `CC(C)C1OCCN1CCOC(=O)NCCCCCCNC(=O)OCCN1CCOC1C(C)C` (stereo not drawn), the compound was classed as inactive.
Turning to `CC(=O)CC(=O)Nc1ccc(C)cc1C`, the call was inactive.
The value for `CCO[Si](CC)(OCC)OCC` was “inactive”.
As to `CCCCC1CCC(O)CC1` (stereo not drawn), the compound was classed as inactive.
Regarding `Cc1c(C(=O)c2c[nH]n(C)c2=O)ccc(S(C)(=O)=O)c1C1=NOCC1`, the result was inactive.
For `CC(=O)O[C@H]1C[C@@H]2CC[C@@]1(C)C2(C)C`, the compound was called inactive.
As for `CC(Oc1cc(Cl)ccc1Cl)C(=O)O` (stereo not drawn), the entry is “inactive”; as for `C=CCOC(=O)CCCCCC`, “inactive”; as for `C/C=C(\C)C(C)=O`, “inactive”.
Take `CC(C)COC(=O)c1ccccc1`: the outcome was inactive.
As for `COC(C)(OC)OC`, the entry is “inactive”.
As for `COc1ccc2c(c1)c1c3n2CCN(C)C3=NCC1`, the entry is “inactive”; as for `COC(=O)c1cc(Cl)cc(Cl)c1`, “inactive”; as for `CC(S)C(C)S` (stereo not drawn), “inactive”.
The value for `N[C@@H](CSCCCO)C(=O)O` was “inactive”; that for `O=C(Cl)c1ccccc1[N+](=O)[O-]` was “inactive”.
Regarding `O=C(NCN1CCOCC1)c1cnccn1`, the outcome was inactive.
Take `CCC(=O)c1c(O)cc(O)cc1O`: the compound was called inactive.
Turning to `CC(=O)c1cc(C)oc1C`, the compound was called inactive.
The value for `CC(C)[C@H]1CC[C@H](C)C[C@@H]1O` was “inactive”; that for `C#CCN[C@@H]1CCc2ccccc21` was “inactive”.
As for `CC(=O)OC1CCCCC1C(C)(C)C` (stereo not drawn), the entry is “inactive”.
As for `CC(=O)CC(=O)OC(C)(C)C`, the entry is “inactive”; as for `CCC(C)OC(C)CC` (stereo not drawn), “inactive”.
